From ChEMBL document CHEMBL1961873, “Compounds: GSK PKIS; Assays: Nanosyn kinase panel” (2012)

Columns and labels:
[1] = target: Protein kinase C gamma type (Homo sapiens) (UniProt P05129); conditions: at 1 µM;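 further: each value is an averaged percent inhibition of the enzyme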
[2] = target: T1, Protein kinase C iota type (Homo sapiens) (UniProt P41743); conditions: at 0.1 µM
T1 sequence (whole entry): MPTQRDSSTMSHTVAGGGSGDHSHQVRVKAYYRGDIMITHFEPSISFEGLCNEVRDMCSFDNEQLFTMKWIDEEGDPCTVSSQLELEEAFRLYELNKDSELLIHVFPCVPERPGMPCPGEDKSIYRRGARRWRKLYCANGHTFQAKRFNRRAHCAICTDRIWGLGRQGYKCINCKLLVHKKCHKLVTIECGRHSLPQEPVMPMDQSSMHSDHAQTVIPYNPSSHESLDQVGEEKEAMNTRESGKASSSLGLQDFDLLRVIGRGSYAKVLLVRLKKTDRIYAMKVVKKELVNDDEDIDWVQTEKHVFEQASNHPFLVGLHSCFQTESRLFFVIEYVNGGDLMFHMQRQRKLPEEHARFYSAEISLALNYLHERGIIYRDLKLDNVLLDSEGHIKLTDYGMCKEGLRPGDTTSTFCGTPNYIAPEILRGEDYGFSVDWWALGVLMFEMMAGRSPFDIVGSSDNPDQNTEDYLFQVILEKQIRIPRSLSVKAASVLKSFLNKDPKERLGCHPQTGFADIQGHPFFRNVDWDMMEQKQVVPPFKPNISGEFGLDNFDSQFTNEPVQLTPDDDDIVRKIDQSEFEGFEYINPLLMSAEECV

[3] = target: T1, Protein kinase C iota type (Homo sapiens); conditions: at 1 µM
[4] = target: Protein kinase C theta type (Homo sapiens) (UniProt Q04759); conditions: at 0.1 µM
[5] = target: Protein kinase C theta type (Homo sapiens) (UniProt Q04759); conditions: at 1 µM
[6] = target: Protein kinase C beta type (Homo sapiens) (UniProt P05771); conditions: at 0.1 µM
[7] = target: Protein kinase C beta type (Homo sapiens) (UniProt P05771); conditions: at 1 µM
[8] = target: T2, Serine/threonine-protein kinase D1 (Homo sapiens) (UniProt Q15139); conditions: at 0.1 µM
T2 sequence (whole entry): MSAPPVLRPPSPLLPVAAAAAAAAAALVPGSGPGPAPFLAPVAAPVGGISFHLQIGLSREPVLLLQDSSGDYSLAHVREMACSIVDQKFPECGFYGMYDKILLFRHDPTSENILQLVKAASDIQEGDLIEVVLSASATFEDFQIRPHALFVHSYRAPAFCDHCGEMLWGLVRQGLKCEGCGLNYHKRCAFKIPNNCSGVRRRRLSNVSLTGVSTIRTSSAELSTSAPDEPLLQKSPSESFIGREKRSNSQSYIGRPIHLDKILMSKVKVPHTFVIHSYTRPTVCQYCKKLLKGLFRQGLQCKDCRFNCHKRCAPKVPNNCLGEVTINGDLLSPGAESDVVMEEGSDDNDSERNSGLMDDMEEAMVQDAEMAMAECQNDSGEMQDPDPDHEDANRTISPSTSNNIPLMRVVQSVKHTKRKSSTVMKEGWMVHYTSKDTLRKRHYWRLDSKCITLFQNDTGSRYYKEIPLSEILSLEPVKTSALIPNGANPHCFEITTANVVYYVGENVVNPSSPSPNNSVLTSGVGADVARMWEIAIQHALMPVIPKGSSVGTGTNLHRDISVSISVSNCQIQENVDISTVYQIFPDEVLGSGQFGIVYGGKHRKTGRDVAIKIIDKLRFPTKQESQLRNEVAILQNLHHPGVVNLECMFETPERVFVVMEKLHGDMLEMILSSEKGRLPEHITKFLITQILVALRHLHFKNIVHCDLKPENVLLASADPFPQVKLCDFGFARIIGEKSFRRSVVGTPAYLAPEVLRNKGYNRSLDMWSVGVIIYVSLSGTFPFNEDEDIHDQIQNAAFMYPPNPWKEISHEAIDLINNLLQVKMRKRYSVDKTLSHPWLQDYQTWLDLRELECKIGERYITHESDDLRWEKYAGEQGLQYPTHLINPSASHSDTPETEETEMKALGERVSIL

[9] = target: T2, Serine/threonine-protein kinase D1 (Homo sapiens); conditions: at 1 µM
[10] = target: T3, Serine/threonine-protein kinase D2 (Homo sapiens) (UniProt Q9BZL6); conditions: at 0.1 µM
T3 sequence (whole entry): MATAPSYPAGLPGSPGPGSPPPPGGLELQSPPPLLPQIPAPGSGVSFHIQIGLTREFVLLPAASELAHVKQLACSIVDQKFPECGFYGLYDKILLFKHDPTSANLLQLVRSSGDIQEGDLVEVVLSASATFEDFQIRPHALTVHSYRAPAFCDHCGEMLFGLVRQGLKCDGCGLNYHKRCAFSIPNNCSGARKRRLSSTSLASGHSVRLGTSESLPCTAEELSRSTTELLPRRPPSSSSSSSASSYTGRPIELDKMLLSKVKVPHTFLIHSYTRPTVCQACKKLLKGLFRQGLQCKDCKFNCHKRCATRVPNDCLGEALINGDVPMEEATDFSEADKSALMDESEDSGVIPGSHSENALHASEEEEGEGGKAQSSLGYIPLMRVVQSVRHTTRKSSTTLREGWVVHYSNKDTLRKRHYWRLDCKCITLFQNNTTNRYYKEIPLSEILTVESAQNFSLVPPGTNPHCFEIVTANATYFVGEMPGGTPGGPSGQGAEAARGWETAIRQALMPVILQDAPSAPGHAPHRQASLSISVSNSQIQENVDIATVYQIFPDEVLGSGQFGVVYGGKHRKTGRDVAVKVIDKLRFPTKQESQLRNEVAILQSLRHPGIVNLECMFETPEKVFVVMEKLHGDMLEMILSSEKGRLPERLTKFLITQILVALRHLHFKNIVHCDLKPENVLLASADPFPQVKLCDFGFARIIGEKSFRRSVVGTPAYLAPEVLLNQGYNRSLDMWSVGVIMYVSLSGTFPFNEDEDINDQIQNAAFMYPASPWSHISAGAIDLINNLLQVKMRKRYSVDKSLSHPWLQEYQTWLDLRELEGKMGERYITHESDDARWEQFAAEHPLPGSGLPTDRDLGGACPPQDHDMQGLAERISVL

[11] = target: T3, Serine/threonine-protein kinase D2 (Homo sapiens); conditions: at 1 µM
[12] = target: T4, Serine/threonine-protein kinase D3 (Homo sapiens) (UniProt O94806); conditions: at 0.1 µM
T4 sequence (whole entry): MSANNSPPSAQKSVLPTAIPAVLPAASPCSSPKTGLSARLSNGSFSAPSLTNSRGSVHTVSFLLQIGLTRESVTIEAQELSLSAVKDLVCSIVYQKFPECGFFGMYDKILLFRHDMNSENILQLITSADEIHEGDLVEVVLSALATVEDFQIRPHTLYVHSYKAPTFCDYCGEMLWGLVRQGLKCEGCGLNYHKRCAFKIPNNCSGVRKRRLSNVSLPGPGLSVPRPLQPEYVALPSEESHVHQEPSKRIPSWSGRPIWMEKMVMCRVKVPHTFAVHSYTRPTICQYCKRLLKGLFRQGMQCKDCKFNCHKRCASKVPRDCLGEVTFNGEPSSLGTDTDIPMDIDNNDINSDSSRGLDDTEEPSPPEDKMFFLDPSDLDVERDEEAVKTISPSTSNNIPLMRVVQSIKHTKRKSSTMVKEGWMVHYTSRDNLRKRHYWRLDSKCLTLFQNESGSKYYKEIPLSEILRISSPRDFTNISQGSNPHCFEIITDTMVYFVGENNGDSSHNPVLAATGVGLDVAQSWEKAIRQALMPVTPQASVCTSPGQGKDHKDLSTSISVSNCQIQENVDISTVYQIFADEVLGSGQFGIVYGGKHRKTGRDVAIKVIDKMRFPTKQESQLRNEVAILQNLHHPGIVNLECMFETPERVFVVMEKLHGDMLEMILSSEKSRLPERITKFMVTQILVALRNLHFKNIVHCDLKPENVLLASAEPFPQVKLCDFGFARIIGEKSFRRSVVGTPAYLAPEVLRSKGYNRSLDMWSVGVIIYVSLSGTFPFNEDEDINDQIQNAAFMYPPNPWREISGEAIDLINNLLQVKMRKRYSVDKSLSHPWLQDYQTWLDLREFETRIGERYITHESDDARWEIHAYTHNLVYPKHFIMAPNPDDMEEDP

[13] = target: T4, Serine/threonine-protein kinase D3 (Homo sapiens); conditions: at 1 µM
[14] = target: T5, cGMP-dependent protein kinase 1 (Homo sapiens) (UniProt Q13976); conditions: at 0.1 µM
T5 sequence (whole entry): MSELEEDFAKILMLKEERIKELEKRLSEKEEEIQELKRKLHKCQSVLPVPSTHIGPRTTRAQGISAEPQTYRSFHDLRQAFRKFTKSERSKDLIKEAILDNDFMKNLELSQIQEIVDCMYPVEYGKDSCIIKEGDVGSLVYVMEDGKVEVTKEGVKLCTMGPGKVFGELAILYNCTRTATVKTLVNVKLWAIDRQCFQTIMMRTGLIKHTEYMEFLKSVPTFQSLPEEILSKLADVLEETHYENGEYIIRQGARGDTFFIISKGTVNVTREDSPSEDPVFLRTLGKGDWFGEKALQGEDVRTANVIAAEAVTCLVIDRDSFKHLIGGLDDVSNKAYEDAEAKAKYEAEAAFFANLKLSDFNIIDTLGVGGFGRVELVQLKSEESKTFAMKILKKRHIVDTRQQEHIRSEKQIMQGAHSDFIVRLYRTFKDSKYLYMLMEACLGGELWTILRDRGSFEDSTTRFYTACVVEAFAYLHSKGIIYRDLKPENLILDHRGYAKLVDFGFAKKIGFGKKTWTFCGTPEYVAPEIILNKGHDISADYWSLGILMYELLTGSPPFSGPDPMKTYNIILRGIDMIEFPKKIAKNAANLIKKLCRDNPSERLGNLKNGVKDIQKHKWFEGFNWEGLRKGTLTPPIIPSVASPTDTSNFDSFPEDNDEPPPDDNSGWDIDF

[15] = target: T5, cGMP-dependent protein kinase 1 (Homo sapiens); conditions: at 1 µM
[16] = target: T6, cGMP-dependent protein kinase 2 (Homo sapiens) (UniProt Q13237); conditions: at 0.1 µM
T6 sequence (whole entry): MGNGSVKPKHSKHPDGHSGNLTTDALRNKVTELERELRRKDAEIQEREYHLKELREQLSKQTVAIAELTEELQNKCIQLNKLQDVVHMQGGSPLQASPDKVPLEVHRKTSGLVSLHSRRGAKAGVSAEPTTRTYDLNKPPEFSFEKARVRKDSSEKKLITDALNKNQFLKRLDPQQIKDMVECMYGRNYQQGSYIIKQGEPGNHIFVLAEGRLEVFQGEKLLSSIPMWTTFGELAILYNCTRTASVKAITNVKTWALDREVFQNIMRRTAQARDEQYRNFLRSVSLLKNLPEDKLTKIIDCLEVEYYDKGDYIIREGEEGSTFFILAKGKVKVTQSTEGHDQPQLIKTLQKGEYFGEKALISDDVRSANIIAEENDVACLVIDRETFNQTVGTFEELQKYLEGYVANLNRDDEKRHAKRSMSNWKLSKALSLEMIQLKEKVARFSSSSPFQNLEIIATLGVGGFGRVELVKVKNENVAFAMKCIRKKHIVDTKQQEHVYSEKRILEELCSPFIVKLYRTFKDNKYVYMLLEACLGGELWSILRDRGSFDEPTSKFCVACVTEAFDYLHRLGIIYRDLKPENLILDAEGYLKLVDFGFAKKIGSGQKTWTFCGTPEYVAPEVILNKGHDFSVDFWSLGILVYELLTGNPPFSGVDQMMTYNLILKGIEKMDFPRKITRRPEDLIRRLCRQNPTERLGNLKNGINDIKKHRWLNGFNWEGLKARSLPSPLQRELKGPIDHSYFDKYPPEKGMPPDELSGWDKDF

[17] = target: T6, cGMP-dependent protein kinase 2 (Homo sapiens); conditions: at 1 µM
[18] = target: T7, cAMP-dependent protein kinase catalytic subunit PRKX (Homo sapiens) (UniProt P51817); conditions: at 0.1 µM
T7 sequence (whole entry): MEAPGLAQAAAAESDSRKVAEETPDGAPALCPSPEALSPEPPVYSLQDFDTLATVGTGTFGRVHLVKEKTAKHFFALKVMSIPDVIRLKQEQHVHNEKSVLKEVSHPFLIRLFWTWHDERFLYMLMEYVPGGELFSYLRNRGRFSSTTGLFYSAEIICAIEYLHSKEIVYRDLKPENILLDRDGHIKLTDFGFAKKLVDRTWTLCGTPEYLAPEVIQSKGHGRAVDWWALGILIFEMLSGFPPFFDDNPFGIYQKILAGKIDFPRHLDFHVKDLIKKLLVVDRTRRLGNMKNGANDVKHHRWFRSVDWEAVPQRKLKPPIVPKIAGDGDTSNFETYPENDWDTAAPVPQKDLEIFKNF

[19] = target: T7, cAMP-dependent protein kinase catalytic subunit PRKX (Homo sapiens); conditions: at 1 µM
[20] = target: Rho-associated protein kinase 1 (Homo sapiens) (UniProt Q13464); conditions: at 0.1 µM;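 further: values are mean percent inhibition of ROCK1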
Sequence of Rho-associated protein kinase 1 (Homo sapiens) (Q13464 2-1354 limits assumed): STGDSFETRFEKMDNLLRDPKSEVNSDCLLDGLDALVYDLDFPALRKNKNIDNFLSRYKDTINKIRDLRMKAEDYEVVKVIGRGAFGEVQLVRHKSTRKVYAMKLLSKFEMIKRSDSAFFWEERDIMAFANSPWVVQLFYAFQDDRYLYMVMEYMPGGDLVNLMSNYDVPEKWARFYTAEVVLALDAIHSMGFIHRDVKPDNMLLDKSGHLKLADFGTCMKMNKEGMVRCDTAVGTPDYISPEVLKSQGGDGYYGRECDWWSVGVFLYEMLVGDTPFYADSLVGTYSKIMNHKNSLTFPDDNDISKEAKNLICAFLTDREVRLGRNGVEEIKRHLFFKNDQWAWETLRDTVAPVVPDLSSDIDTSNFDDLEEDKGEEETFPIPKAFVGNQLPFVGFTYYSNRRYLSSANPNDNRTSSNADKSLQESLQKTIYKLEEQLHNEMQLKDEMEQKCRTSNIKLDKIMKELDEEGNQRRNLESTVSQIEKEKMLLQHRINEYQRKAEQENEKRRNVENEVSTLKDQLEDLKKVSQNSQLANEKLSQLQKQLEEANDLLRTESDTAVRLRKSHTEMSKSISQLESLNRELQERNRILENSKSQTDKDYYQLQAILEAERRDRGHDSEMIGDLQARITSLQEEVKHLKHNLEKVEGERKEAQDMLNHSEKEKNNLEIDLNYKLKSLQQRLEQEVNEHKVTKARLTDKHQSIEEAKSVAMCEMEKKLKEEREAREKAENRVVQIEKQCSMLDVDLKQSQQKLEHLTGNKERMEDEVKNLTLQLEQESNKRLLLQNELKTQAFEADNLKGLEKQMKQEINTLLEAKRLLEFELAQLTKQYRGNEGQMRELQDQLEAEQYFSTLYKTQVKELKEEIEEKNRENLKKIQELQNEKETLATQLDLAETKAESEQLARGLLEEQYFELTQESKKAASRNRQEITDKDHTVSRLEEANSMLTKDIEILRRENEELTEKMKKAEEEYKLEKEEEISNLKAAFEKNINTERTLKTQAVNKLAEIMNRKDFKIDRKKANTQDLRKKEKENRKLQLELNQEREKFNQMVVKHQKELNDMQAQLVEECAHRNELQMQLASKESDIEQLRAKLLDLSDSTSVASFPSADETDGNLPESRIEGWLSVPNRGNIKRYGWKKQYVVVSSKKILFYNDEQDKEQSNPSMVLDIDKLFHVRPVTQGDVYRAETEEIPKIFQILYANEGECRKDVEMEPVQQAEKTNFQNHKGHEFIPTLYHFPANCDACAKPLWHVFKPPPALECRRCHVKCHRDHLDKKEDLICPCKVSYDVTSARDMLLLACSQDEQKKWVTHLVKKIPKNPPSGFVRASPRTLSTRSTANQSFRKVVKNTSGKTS

Sequence of Protein kinase C theta type (Homo sapiens) (Q04759 whole entry, looked up): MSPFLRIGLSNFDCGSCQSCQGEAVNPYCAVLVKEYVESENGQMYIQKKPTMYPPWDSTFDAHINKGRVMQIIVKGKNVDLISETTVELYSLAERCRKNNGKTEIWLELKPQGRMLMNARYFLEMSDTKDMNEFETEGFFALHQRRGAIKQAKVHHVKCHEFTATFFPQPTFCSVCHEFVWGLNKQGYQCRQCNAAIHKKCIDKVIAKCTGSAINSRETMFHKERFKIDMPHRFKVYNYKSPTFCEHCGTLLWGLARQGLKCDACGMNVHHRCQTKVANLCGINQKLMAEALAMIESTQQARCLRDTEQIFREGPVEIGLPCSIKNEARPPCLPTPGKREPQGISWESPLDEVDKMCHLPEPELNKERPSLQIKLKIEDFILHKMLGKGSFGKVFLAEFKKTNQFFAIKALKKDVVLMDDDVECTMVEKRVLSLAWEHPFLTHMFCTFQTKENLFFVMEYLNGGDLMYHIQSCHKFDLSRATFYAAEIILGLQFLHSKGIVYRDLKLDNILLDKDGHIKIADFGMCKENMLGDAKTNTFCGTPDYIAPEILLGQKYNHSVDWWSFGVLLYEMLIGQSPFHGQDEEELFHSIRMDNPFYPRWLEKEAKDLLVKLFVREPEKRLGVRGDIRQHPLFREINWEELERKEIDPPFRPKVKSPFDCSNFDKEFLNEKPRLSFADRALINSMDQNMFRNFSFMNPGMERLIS
Sequence of Protein kinase C beta type (Homo sapiens) (P05771 2-671 limits assumed): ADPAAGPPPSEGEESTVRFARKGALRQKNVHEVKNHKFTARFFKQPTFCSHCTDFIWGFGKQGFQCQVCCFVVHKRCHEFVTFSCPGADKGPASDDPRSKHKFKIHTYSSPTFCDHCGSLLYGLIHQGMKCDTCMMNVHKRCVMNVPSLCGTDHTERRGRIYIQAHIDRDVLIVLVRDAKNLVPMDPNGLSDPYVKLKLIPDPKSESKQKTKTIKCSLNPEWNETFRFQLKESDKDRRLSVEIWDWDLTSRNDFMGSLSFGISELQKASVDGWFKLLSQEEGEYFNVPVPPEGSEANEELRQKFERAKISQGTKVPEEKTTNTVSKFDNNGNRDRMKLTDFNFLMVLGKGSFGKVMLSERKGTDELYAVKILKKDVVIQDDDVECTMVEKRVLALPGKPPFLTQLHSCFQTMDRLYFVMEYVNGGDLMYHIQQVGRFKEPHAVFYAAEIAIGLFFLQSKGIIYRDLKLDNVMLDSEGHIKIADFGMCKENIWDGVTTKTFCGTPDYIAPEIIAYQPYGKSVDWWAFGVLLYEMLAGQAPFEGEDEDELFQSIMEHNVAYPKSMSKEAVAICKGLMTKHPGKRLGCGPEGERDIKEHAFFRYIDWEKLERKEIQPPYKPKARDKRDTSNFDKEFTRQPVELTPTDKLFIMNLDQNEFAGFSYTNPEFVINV

| Compound | inhibition [1] | inhibition [2] | inhibition [3] | inhibition [4] | inhibition [5] | inhibition [6] | inhibition [7] | inhibition [8] | inhibition [9] | inhibition [10] | inhibition [11] | inhibition [12] | inhibition [13] | inhibition [14] | inhibition [15] | inhibition [16] | inhibition [17] | inhibition [18] | inhibition [19] | inhibition [20] |
| --- | --- | --- | --- | --- | --- | --- | --- | --- | --- | --- | --- | --- | --- | --- | --- | --- | --- | --- | --- | --- |
| Fc1ccc(-c2c(-c3ccncc3)nc3n2CCS3)cc1 | 4.08% | 1.39% | 1.01% | 1.55% | 4.99% | 1.11% | 3.63% | -0.81% | 2.14% | -0.29% | 0.4% | 0.15% | 1.02% | 4.15% | 8.03% | 2.62% | 7.38% | 6.08% | 14.6% | 8.73% |
| COc1ccc2cc(-c3c(-c4ccncc4)nc(-c4ccc(S(C)(=O)=O)cc4C)n3C)ccc2c1 | 7.85% | 3.93% | 3.45% | 2.19% | 5.03% | 3.45% | 9.63% | 4.08% | 4.53% | 4.88% | 4.27% | 3.99% | 4.2% | 5.14% | 8.86% | 5.61% | 6.44% | 5.93% | 12.1% | 8.02% |
| CN(C)CCOc1ccc(-c2cc(-c3ccc4c(c3)CCC4=NO)c(-c3ccncc3)o2)cc1 | 0.02% | -1.87% | -1.84% | -1.06% | -0.42% | -0.72% | 2.28% | -0.39% | 0.79% | 0.89% | 1.9% | -0.84% | 0.31% | -1.48% | 3.68% | -0.1% | 11.2% | -0.21% | -1.72% | -1.57% |
